Screens: PubChem, several laboratories
Compounds with a hit are over-represented: about 2.3% of the library has one in this group of screens.
Jurkat NFkB inh: inhibitors of the PMA/ionomycin-induced NF-kB reporter in Jurkat cells | PMA/ionomycin-induced NF-kB luciferase reporter, luminescence | AID 435003 | inhibition, % at 4 µM | 0.53% of 330,000 active; in the data active = inhibition above about 50%
aSyn UTR inh: 5' untranslated region of α-synuclein, MLPCN primary screen; 0.82% of 300,000 active; inhibition, % (tested at 7.5 µM); alpha-synuclein 5'UTR reporter, inhibitor activity; AID 1813; in the data active = inhibition above about 60%; inconclusive = no clear call, values can overlap the other calls;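 note: H4 neuroglioblastoma cells stably carrying SNCA 5'UTR luciferase fusion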
Shn3 3UTR inh: inhibitors of Schnurri-3 3'UTR reporter in osteoblasts; Clone20 osteoblast Shn3 3'UTR firefly luciferase, 24 h; inhibition, % at 12.5 µM; 0.52% of 360,000 active;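 active = mean inhibition of at least 75% with every replicate also reaching 75%; inconclusive = mean inhibition at least 75% but some replicate below; inactive = mean inhibition below 75%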
Gli-Sufu block: blocks Gli-Sufu signaling in a luciferase reporter. Sufu-KO-LIGHT fibroblasts, Gli luciferase reporter luminescence. inhibition, % at 5 µM. 0.74% of 340,000 active;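 active = inhibition above about 55%, limit read from the data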
697 NFkB inh: inhibitors of the PMA/ionomycin-induced NF-kB reporter in 697 B cells. 0.33% of 330,000 active. 697 B-cell NF-kB luciferase reporter, 16 h. inhibition, % at 4 µM. AID 435022; in the data active = inhibition above about 35%
TAG inh: inhibitors of triacylglycerol accumulation; inhibition, % at 12.5 µM; H9c2 cells, Nile Red lipid (TAG) fluorescence; cells loaded with 200 µM oleic acid; 0.66% of 230,000 active;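 active = pattern-corrected inhibition of lipid staining of at least 50% with the nuclear-stain viability signal not falling by more than 50%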
Jurkat NFkB conf: inhibitors of the PMA/ionomycin-induced NF-kB reporter in Jurkat cells, retest; shares compounds with Jurkat NFkB inh; Jurkat NF-kB luciferase, 16 h; inhibition, % at 4 µM; 27% of 2,700 active; AID 435020;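 active = inhibition reaching about 45% at 4 µM in either replicate, limit read from the data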
697 NFkB conf: lowers PMA/ionomycin-induced NF-kB signal in 697 B cells; inhibition, % at 4 µM; shares compounds with 697 NFkB inh; 697 B-cell NF-kB luciferase, 16 h; AID 449746; 35% of 2,000 active; in the data active = inhibition mostly above about 28%, no sharp cut-off; inactive = mostly below about 22%
Each line names hits and unclear results; the compound was inactive in the other large screens (follow-up assays come after a bar, where shown).

CC1C/C(=C/c2cccn2C)C(=O)/C(=C/c2cccn2C)C1 (stereo not drawn)	none
CCN(CC)c1ccc2cc(-c3nc4ccccc4n3C)c(=O)oc2c1	none (no result: Jurkat NFkB inh, 697 NFkB inh, TAG inh)
c1ccc2c(c1)oc1c(NCCN3CCOCC3)ncnc12	none (no result: TAG inh)
CCCN1C(=O)c2ccccc2NC1c1ccc(OC)cc1O (stereo not drawn)	none | 697 NFkB conf inactive
Cc1ccc(CNC(=O)COc2ccc(C)nc2[N+](=O)[O-])cc1	Jurkat NFkB inh 87 (no result: TAG inh) | Jurkat NFkB conf inactive
S=C(Nc1ccc(-c2nc3ccccc3[nH]2)cc1)Nc1cccnc1	none (no result: TAG inh) | 697 NFkB conf inactive
CCc1ccc(NC(=O)c2noc3c2CCCCC3)cc1	none (no result: TAG inh) | Jurkat NFkB conf inactive
O=C(Nc1ccccc1)C(=O)Nc1ccc2c(c1)N(C(=O)C1CC1)CCC2	none | Jurkat NFkB conf inactive
Cc1cccc(NC(=O)[C@H](Cc2c[nH]c3ccccc23)NC(=O)[C@@H]2Cc3ccccc3CN2)c1	none (no result: TAG inh) | 697 NFkB conf inactive
CSc1n[nH]c2nc3c(c(=O)n12)C1(CCCCC1)Cc1ccccc1-3	none
CN(NC(=O)c1ccc(Cl)cc1)c1nc(-c2ccccc2)nnc1C(F)(F)F	none
CCOc1ccc2nc(NC(=O)Nc3cccs3)sc2c1	none | Jurkat NFkB conf inactive
O=C(NCc1nc2ccccc2[nH]1)c1ccc(Cl)c(S(=O)(=O)N2CCCC2)c1	none (no result: TAG inh)
CCOc1ccccc1C(=O)N(Cc1ccco1)C1CCS(=O)(=O)C1 (stereo not drawn)	none (no result: aSyn UTR inh)
Cc1sc2ncnc(NCC3CCCO3)c2c1C (stereo not drawn)	none (no result: TAG inh)
Cc1ccc(CCC(=O)Nc2ncc(Cc3cccc(Cl)c3Cl)s2)o1	Jurkat NFkB inh 72 | Jurkat NFkB conf inactive
Cc1cccc(C)c1NC(=O)CNC(=O)c1cn(-c2ccccc2)nc1-c1ccccc1	none
Fc1ccccc1OCCSc1nnnn1-c1ccccc1	none (no result: TAG inh) | Jurkat NFkB conf inactive
CCOC(=O)c1c(C)[nH]c(C(=O)CSc2ccccc2)c1C	none | Jurkat NFkB conf inactive | 697 NFkB conf inactive
CCC(C)[C@H]1CNC(=S)N1CCc1cccc2ccccc12 (stereo partly drawn)	none
CCc1ccc(-c2nc(-c3ccncc3)no2)cc1	none (no result: aSyn UTR inh, TAG inh) | 697 NFkB conf inactive
Cc1nc2c(-c3ccc(F)cc3)cnn2c(N)c1-c1ccccc1	none (no result: TAG inh) | 697 NFkB conf inactive
O=C(CSc1nc2ccccc2c(=O)n1Cc1ccco1)c1ccccc1	none (no result: TAG inh)
CN(C)CCCNc1cc(O)c2ncccc2c1	Jurkat NFkB inh 56 (no result: aSyn UTR inh) | Jurkat NFkB conf inactive
Cc1cccc2nc(COc3ccc(-c4ccccc4)cc3)cn12	none (no result: Shn3 3UTR inh, Gli-Sufu block, TAG inh) | 697 NFkB conf inactive
COc1ccc2sc3cccc(NCCN(C)C)c3c(=O)c2c1	none (no result: Jurkat NFkB inh, aSyn UTR inh, Gli-Sufu block, 697 NFkB inh, TAG inh)
COc1ccc(C(=O)NC(=O)NC2(C(Cl)(Cl)Cl)OCCO2)cc1	none | Jurkat NFkB conf inactive | 697 NFkB conf inactive
C=C1C(O)[C@@H]2O[C@]3(CC[C@H](/C=C/C(C)[C@@H]4CC(C)=CC5(O[C@H](C[C@@](C)(O)CO)CCC5O)O4)O3)CC[C@H]2O[C@@H]1C(O)CC(C)[C@H]1OC2(CCCCO2)CCC1C (stereo partly drawn)	Jurkat NFkB inh 92, Gli-Sufu block 63 (no result: aSyn UTR inh, Shn3 3UTR inh, TAG inh) | Jurkat NFkB conf 78 | 697 NFkB conf inactive
CC1=C([N+](=O)[O-])C(c2cccc(Br)c2)C2=C(N1)c1ccccc1C2=O (stereo not drawn)	Jurkat NFkB inh 54, aSyn UTR inh 90 (no result: TAG inh) | Jurkat NFkB conf inactive
CCOc1ccc(/C=C2\SC(=S)N(CCC(=O)O)C2=O)cc1	Jurkat NFkB inh 52, aSyn UTR inh 115, 697 NFkB inh 77 | Jurkat NFkB conf 61 | 697 NFkB conf 66
Cc1cc(C(=O)NC2CCCc3c2cnn3-c2ccc(C)c(C)c2)n(C)n1 (stereo not drawn)	Jurkat NFkB inh 62, Shn3 3UTR inh 88, Gli-Sufu block 81, 697 NFkB inh 49 | Jurkat NFkB conf 80 | 697 NFkB conf 102
CC(C)NC1=C(Cl)C(=O)c2ccccc2C1=O	none (no result: TAG inh)
CC(C)(C)Nc1ncnc2c1cnn2-c1ccccc1	none | Jurkat NFkB conf inactive
Cc1ccc(OCc2nc(-c3cccs3)no2)c([N+](=O)[O-])c1	none | Jurkat NFkB conf inactive | 697 NFkB conf inactive
O=[N+]([O-])c1ccc(N=Nc2ncc[nH]2)cc1	Jurkat NFkB inh 82 (no result: TAG inh) | Jurkat NFkB conf inactive
CCCc1cc(C(=O)Nc2ccc(CC)cc2)no1	none (no result: TAG inh) | Jurkat NFkB conf inactive
O=C(Nc1ccc(N2CCOCC2)cc1)c1ccc(Cl)c(S(=O)(=O)N2CCCCC2)c1	Jurkat NFkB inh 51 (no result: aSyn UTR inh) | Jurkat NFkB conf 57
O=C(CCl)N(c1ccc(Cl)cc1)c1c[nH]c2ccccc12	Jurkat NFkB inh 71, Shn3 3UTR inh 98, Gli-Sufu block 88, 697 NFkB inh 80 (no result: TAG inh) | Jurkat NFkB conf inactive | 697 NFkB conf 36
Cc1ccc(OCC(O)CNC2CCCC2)cc1C (stereo not drawn)	none (no result: TAG inh)
COc1ccc(O)c(/C=N/NC(=O)c2ccc(N3CCCC3=O)cc2)c1	none (no result: TAG inh) | 697 NFkB conf inactive
C=CCOc1ccccc1CNCCc1ccc(S(N)(=O)=O)cc1	none
Cc1ccsc1/C=N/Nc1cccc(C(=O)O)c1	Jurkat NFkB inh 56, aSyn UTR inh 105 | Jurkat NFkB conf inactive
CCOc1ccc(=O)n(-c2ccccc2)n1	none
CCCCC(CC(O)COCC(C)C)C(=O)NNC(=S)Nc1ccccc1 (stereo not drawn)	none (no result: TAG inh)
CCOc1cc(S(=O)(=O)N2CC=C(c3ccc(F)cc3)CC2)c(OCC)cc1-n1cnnn1	Jurkat NFkB inh 56 (no result: TAG inh) | Jurkat NFkB conf inactive
Cc1ccccc1Nc1n[nH]c(=S)s1	none (no result: Jurkat NFkB inh, aSyn UTR inh, Gli-Sufu block, 697 NFkB inh)
O=S1(=O)C=C(Sc2nc3ccccc3s2)c2ccccc21	Jurkat NFkB inh 97 (no result: Shn3 3UTR inh, TAG inh) | Jurkat NFkB conf 92 | 697 NFkB conf inactive
CN(C)c1ccc(-c2nn3c(-c4ccccc4Cl)nnc3s2)cc1	Jurkat NFkB inh 75, aSyn UTR inh 82 | Jurkat NFkB conf 63
CCOC(=O)c1ccc2c(c1)nc(-c1ccccn1)n2CC	none (no result: TAG inh) | Jurkat NFkB conf inactive
CCCCc1ccc(-c2ccc(Br)cc2)nc1	none (no result: TAG inh)
Cc1c(-c2nc(-c3ccc(C(C)(C)C)cc3)no2)n(C)oc1=O	Jurkat NFkB inh 60 (no result: Shn3 3UTR inh) | Jurkat NFkB conf inactive | 697 NFkB conf inactive
CCOc1ccccc1N1CC(C(=O)NNC(=O)c2cc(OC)c(OC)c(OC)c2)CC1=O (stereo not drawn)	none (no result: aSyn UTR inh)
COc1ccc(N/C=C/C(=O)c2ccc(Cl)cc2)cc1	none (no result: TAG inh) | Jurkat NFkB conf inactive
O=C(NCc1ccccn1)c1cc(-c2ccc(-c3ccccc3)cc2)nc2ccccc12	none (no result: TAG inh) | 697 NFkB conf inactive
COc1cccc(OCCn2cc(C(=O)c3ccco3)c3ccccc32)c1	none (no result: TAG inh)
Cc1ccnc(NC(=O)c2sc3ccccc3c2Cl)c1	aSyn UTR inh 78 (no result: TAG inh) | Jurkat NFkB conf inactive | 697 NFkB conf inactive
O=c1c(-c2ccc(F)cc2)coc2cc(O)ccc12	none (no result: TAG inh) | 697 NFkB conf inactive
